Design in all cases: scale not given: direction of the effect not stated beside the values
The target of test [1] is Protein translocase subunit SecA (Escherichia coli (strain K12)) (UniProt P10408). Description: Assay to Identify E. coli SecA ATPase Inhibitors. It counts as functional. To be noted: 30 µM.
The target in test [2] is T1, Ubiquitin-activating enzyme e1, putative (Leishmania donovani (strain BPK282A1)) (UniProt E9BSI1).
T1 sequence (whole entry): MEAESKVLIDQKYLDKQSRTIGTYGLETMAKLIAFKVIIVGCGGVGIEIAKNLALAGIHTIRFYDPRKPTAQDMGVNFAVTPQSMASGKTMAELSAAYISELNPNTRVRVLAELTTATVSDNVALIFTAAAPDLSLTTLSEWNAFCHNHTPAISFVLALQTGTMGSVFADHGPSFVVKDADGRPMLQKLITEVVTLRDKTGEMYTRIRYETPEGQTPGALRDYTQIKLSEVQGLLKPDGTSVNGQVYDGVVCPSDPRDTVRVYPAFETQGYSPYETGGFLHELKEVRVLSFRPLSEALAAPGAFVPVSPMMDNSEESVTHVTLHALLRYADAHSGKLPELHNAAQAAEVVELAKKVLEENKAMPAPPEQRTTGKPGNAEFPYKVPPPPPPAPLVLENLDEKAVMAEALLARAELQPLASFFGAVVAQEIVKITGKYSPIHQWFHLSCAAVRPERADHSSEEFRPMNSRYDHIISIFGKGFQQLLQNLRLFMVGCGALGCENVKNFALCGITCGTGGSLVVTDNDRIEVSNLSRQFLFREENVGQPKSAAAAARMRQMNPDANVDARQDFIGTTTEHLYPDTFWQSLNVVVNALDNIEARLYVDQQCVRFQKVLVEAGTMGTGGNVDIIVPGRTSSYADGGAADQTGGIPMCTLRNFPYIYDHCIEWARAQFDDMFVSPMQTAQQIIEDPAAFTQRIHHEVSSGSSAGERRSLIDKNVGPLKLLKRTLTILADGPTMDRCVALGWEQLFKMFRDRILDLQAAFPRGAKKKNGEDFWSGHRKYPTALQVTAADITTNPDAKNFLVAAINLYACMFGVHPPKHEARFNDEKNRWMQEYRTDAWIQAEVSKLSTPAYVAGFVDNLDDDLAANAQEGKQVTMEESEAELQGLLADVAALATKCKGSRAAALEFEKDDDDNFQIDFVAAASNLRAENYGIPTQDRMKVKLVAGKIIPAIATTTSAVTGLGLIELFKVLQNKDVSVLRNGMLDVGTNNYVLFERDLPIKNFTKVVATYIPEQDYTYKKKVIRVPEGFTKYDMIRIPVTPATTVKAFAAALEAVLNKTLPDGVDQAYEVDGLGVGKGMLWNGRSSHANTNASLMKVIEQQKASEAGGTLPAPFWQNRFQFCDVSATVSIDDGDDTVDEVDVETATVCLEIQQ
Description: Leishmania donovani Ubiquitin Activating Enzyme (LdE1). It counts as functional. Conditions: 30 µM.

Test [3] has as its target AMP-activated protein kinase, AMPK (Homo sapiens) (UniProt P54646+O43741+P54619+Q9UGJ0+Q9Y478+Q13131+Q9UGI9). Description: AMP-dependent Kinase enzyme assay. An in vitro enzyme assay that detects ADP turnover that is directly proportional to AMPK activity. This uses naive AMPK that is activated during the assay with MK-8722. Conditions: 30 µM. It counts as functional.
Test [4] has as its target Sialic acid-binding Ig-like lectin 9 (Homo sapiens) (UniProt Q9Y336). Description: Hs-Siglec9 ALPHAscreen SOP 20170721. Conditions: 10 µM. In general terms: Alpha assays give light when donor and acceptor beads are brought close together.
Another test has as its system Trypanosoma cruzi. Description: Trypanosoma cruzi phosphomannomutase and mannose-1-phosphate guanylyltransferase assay. The class given is functional. To be noted: 10 µM.
For test [5], the target named is T2, Arginase-2, mitochondrial (Homo sapiens) (UniProt P78540).
T2 sequence (whole entry): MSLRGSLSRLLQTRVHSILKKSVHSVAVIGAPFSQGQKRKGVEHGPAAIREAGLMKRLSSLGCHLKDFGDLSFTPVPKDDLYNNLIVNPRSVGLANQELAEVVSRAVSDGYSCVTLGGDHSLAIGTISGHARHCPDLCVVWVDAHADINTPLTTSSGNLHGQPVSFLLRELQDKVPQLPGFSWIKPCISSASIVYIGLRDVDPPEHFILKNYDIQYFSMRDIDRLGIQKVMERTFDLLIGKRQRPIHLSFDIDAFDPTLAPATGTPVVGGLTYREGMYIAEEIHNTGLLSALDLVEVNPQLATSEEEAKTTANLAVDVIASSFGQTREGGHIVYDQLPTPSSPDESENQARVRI
Description: in vitro enzyme assay to detect the production of urea directly proportional to the activity of Arginase II. Also: in the data most compounds retested in dose-response had high values. It counts as functional. To be noted: 33.3 µM.

Test [6] has as its target T3, Proteasome subunit beta (Trypanosoma cruzi) (UniProt O96673).
T3 sequence (whole entry): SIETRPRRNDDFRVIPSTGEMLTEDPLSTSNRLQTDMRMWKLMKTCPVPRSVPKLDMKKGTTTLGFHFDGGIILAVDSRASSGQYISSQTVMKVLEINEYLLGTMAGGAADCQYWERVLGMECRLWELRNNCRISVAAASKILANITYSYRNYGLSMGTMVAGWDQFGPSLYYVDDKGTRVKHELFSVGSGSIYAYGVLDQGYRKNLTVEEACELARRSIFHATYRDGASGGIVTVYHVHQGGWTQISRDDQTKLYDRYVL
Description: Trypanosoma cruzi proteasome chymotrypsin-like activity (TcProtChymo) assay. Also: in the data most compounds retested in dose-response had high values. The class given is functional. Conditions: 9.37 µM.

For another test, the species on record is Homo sapiens. Description: To identify inhibition of the IFN signalling (Jak-Stat) pathway via expression of an eGFP reporter gene under the control of an IFN-stimulated response element (ISRE) containing MxA promoter. It counts as functional. To be noted: 30 µM. A general note: A reporter such as luciferase makes a cellular process visible.
In test [7] the target is T4, Tyrosyl-tRNA synthetase, putative (Trypanosoma cruzi (strain CL Brener)) (UniProt Q4DSP6).
T4 sequence (whole entry): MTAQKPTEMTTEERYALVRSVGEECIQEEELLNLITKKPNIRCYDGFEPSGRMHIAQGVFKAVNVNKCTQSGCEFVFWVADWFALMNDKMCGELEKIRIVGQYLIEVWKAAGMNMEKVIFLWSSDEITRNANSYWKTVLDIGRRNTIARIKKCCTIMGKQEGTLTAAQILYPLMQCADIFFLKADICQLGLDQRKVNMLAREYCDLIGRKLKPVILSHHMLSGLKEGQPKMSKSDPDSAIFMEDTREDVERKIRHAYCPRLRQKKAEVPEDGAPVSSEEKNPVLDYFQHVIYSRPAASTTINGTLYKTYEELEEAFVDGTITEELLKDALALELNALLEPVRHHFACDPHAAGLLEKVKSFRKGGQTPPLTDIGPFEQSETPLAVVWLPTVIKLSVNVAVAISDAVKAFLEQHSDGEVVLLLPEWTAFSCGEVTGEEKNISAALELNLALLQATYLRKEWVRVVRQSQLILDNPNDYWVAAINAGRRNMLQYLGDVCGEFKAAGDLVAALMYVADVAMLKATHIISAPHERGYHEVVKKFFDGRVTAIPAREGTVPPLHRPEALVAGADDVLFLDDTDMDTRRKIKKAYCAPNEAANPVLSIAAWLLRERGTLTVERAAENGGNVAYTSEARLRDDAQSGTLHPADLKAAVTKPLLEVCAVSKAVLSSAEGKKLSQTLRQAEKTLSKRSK
Description: Trypanosoma cruzi tyrosyl tRNA synthetase (TcYRS) _High Tyrosine SOP. Also: in the data most compounds retested in dose-response had high values. The class given is functional. To be noted: 30 µM.

Test [8] addresses T4, Tyrosyl-tRNA synthetase, putative (Trypanosoma cruzi (strain CL Brener)). Description: Trypanosoma cruzi tyrosyl tRNA synthetase (TcYRS) SOP. The class given is functional. To be noted: 30 µM.
The target of test [9] is Chromo domain-containing protein 1 (Saccharomyces cerevisiae (strain ATCC 204508 / S288c) (Baker's yeast)) (UniProt P32657). Description: ScCHD-1 Enzyme Inhibition Assay. Also: in the data most compounds retested in dose-response had high values. The class given is functional. Conditions: 30 µM.
Sequence of Chromo domain-containing protein 1 (Saccharomyces cerevisiae (strain ATCC 204508 / S288c) (Baker's yeast)) (P32657 whole entry, the tested form may be a part): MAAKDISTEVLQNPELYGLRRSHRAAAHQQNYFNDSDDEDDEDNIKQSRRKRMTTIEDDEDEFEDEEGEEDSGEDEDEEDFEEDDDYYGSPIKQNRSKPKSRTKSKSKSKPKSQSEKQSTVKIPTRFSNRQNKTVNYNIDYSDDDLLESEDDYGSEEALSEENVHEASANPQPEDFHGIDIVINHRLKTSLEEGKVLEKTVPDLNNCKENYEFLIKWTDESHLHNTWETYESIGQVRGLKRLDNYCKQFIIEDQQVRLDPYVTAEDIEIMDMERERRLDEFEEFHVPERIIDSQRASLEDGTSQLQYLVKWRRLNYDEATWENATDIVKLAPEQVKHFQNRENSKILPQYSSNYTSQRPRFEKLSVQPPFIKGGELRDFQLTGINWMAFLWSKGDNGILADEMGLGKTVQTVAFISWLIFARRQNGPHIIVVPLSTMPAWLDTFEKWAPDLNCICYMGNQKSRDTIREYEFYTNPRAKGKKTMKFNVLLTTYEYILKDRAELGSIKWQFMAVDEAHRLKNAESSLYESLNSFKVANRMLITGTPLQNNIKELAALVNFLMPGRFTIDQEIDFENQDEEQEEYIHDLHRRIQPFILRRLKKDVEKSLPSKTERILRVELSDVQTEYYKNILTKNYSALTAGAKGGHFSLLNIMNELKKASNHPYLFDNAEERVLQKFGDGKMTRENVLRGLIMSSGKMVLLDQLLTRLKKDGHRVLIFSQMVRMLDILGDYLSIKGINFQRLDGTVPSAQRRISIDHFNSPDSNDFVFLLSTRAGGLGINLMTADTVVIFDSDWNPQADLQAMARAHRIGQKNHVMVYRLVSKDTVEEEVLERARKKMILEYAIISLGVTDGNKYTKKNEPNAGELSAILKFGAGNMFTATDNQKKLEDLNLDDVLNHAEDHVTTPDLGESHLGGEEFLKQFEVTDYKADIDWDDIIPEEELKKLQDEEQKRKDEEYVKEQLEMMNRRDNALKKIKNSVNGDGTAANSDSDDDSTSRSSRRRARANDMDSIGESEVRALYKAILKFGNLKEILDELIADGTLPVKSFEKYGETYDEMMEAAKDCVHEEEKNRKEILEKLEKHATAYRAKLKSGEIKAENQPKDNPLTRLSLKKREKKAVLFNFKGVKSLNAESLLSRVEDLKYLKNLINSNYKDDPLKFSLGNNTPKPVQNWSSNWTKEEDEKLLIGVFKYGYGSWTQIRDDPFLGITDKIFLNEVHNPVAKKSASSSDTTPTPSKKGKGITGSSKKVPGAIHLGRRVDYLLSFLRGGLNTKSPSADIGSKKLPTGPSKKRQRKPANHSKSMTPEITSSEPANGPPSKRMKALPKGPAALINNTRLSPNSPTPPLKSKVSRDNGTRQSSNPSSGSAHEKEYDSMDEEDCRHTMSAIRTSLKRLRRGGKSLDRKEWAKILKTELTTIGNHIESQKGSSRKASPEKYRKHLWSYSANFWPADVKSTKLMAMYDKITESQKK

For part of these data: Potency and affinity values are given separately.

Sequence of Sialic acid-binding Ig-like lectin 9 (Homo sapiens) (Q9Y336 whole entry): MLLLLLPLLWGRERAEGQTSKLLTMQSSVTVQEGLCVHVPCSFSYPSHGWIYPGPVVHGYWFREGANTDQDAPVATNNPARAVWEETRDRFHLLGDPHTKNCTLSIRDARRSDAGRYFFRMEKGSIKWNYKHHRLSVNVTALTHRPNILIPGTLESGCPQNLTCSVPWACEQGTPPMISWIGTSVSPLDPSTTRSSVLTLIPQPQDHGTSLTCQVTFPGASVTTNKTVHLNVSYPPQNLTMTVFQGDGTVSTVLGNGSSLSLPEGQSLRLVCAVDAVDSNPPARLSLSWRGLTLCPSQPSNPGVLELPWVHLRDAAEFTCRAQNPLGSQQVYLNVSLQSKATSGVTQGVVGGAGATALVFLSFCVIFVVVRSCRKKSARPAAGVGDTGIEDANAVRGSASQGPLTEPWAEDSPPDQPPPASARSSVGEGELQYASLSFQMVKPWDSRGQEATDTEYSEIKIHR
Sequence of Protein translocase subunit SecA (Escherichia coli (strain K12)) (P10408 whole entry): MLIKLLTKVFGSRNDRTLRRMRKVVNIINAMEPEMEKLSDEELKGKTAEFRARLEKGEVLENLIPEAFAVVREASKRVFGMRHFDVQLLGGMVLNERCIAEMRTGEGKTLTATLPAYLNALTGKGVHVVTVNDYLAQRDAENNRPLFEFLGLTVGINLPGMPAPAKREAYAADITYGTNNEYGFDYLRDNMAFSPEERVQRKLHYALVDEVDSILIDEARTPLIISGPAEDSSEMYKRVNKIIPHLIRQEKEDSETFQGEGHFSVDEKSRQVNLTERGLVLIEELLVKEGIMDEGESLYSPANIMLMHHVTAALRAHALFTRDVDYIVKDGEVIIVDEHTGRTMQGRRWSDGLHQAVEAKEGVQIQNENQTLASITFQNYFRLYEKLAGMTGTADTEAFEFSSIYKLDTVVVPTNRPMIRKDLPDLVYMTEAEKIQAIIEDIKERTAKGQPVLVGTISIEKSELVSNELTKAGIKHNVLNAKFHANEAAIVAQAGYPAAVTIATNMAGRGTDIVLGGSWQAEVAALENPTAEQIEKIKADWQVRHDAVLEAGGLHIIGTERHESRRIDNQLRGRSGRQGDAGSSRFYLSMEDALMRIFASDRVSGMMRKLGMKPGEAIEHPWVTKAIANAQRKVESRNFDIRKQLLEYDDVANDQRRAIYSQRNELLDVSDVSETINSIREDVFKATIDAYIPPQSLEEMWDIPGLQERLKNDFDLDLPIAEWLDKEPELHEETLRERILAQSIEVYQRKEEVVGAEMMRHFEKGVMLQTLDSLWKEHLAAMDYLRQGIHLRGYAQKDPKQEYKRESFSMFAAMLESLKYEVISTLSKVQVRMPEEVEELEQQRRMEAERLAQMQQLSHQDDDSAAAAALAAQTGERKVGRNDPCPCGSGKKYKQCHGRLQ

Turning to `c1cnn(-c2ccc(CN3CCOC(Cn4cncn4)C3)cc2)c1` (centres undefined), the Percent Effect was -2.23% in test [1]; 12.7% in test [2]; 0.7% in [3]; 6.36% in test [4]; 2.74% in the test with Trypanosoma cruzi; 1.52% in test [5]. Moreover, the Percent Effect is -2.21% in test [6]; -11.6% in the test filed under Homo sapiens; 7.39% in [7]; 13.9% in test [8]; -8.36% in [9].

With `CS(=O)(=O)N1CCCC12CCCN(S(=O)(=O)c1cc(F)cc(F)c1)C2` (centres undefined), the Percent Effect in test [1] is -5.6%; in test [2], -8.11%; in test [3], 3.16%; in [4], -10%; with Trypanosoma cruzi, -3.23%; in test [5] it was -2.23%. Further, the Percent Effect in [6] was 10%; in the test filed under Homo sapiens it was 14.4%; in test [7], 0%; in test [8], -1.24%; in test [9], -0.985%.

For the compound `Cc1ccc(-c2ncc(C(=O)NCCNc3ncccn3)s2)c(C)c1`, the Percent Effect in [1] is -2.83%; in test [2] it was 5.41%; in test [3], 2.58%; in test [4] it was 1.25%; in the test on Trypanosoma cruzi, 7.83%; in test [5], -2.4%. Also, the Percent Effect was 1.8% in [6]; 11.8% in the test filed under Homo sapiens; 5.42% in test [7]; 16.1% in [8]; -8.22% in test [9].

On to `O=C(c1cc(Cl)cc(Cl)c1)N1CCN(c2nccs2)CC1`, for which the Percent Effect in test [1] is -2.62%; in [2] it was 13.7%; in [3], 5.26%; in test [4] it was 6.34%; in the test on Trypanosoma cruzi, 0.588%; in test [5], 10.4%. Also, the Percent Effect was 19.2% in [6]; 0.362% in the test listed under Homo sapiens; 4.3% in test [7]; 20% in test [8]; -10.5% in test [9].

For `O=C(NCC(Cc1cccc(F)c1)N1CCCC1=O)c1cnccn1` (centres undefined), the Percent Effect in [1] was -2.43%; in test [2], 2.74%; in test [3], 8.47%; in test [4], -6.79%; in the test with Trypanosoma cruzi it was -4.31%; in [5] it was 3.64%. The Percent Effect in [6] was 9.94%; in the test filed under Homo sapiens it was -2.19%; in test [7], 4.3%; in test [8], 5%; in test [9] it was -2.36%.

With `COc1ccc(CN(C)CC2CCCN2c2cccnn2)cc1F` (centres undefined), the Percent Effect in test [1] was 1.17%; in test [2], 15.6%; in test [3] it was 13.3%; in test [4] it was -7.91%; in the test with Trypanosoma cruzi, -2.25%; in test [5] it was -7.79%. For the same compound, the Percent Effect in [6] was 13.8%; in the test listed under Homo sapiens it was 18.7%; in [7], 7.62%; in [8], 18.8%; in test [9] it was -22.1%.

With `O=C(Cc1ccccn1)N1CCN(CC2CC2)c2ncccc2C1`, the Percent Effect in test [1] is -4.53%; in test [2], 10.7%; in [3], 3.91%; in test [4] it was 0.314%; in the test on Trypanosoma cruzi, 0.591%; in test [5], -0.699%. The Percent Effect in [6] is 4.85%; in the test filed under Homo sapiens it was 9.79%; in [7] it was 6.38%; in test [8], 16.7%; in test [9], -7.07%.

Take `CCC(O)CN1CCN(C(=O)c2ccnc(N(C)C)c2)CC1` (centres undefined): the Percent Effect in [1] was -1.16%; in test [2], 5.41%; in [3], -5.16%; in test [4], 13%; in the test with Trypanosoma cruzi it was 6.37%; in [5] it was 14.3%. The Percent Effect was 4.83% in [6]; -0.0962% in the test listed under Homo sapiens; 1.59% in test [7]; 12.2% in test [8]; -4.75% in test [9].

For the compound `CC1CN(CC(=O)Nc2cccnc2)CCN1c1nccs1` (centres undefined), the Percent Effect in test [1] was -0.157%; in [2], 2.7%; in test [3] it was -1.61%; in test [4], 7.17%; in the test on Trypanosoma cruzi, -0.464%; in test [5], 3.14%. The Percent Effect in test [6] is 1.26%; in the test listed under Homo sapiens, 27.8%; in test [7] it was 1.98%; in test [8], -1.22%; in test [9], 13.7%.

Values taken from ChEMBL document CHEMBL3988442, “University of Dundee, Small-Polar-MMV Screening Library” (2021).
